# Tg IFNy HTS: T. gondii growth inhibition under IFN-gamma; Toxoplasma gondii growth in IFN-gamma-treated host cells; hits give low values; activity change, negative = inhibition, % (concentration not given with the values); 69,000 tested, 3.8% active; AID 1259416; in the data active = activity change below about -70%, passing the limit was not always enough;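 note: host cells are HeLa cells infected with Toxoplasma gondii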
# Active calls of the source: *; ! = not active in a repeat. Many of the other results were omitted from the sample, so hits are more common in it than they were.
SMILES,Tg IFNy HTS
Cc1oc(-c2ccc(C(=O)NCc3cccc(F)c3)cc2)nc1CN1CCc2ccccc21,-43
CCCN(CCOC)C(=O)C1CC2(CO1)c1ccccc1CN2CC1CC1 (configuration not stated),9
N#Cc1c(Cl)cccc1Oc1ccc(-c2ccn[nH]2)cc1,-2
Cc1ccc(S(=O)(=O)N2CCC3(CC(C(=O)NCC(C)C)=NO3)C2)cc1 (configuration not stated),0
Cn1c(COc2ccc(Cl)cc2)nc2ccccc21,271
Nc1nc(=O)n([C@H]2C[C@H](O)[C@@H](CO)O2)cc1F,-89*
CCCc1cc(C(=O)N2CCC3(CC2)CNC(=O)C3)cs1,-8
Cc1cc(=O)n(CCC(=O)Nc2ccc3c(c2)N(C)C(=O)CO3)c2ccccc12,1
CCn1c(C2CCCNC2)nn(Cc2cccc(C(=O)OC)c2)c1=O (configuration not stated),11
COc1ccc(-c2ccccc2C(N)=O)cc1Cl,7
O=C(NCc1cccc(Cl)c1)c1c(O)c2cccnc2n(-c2cccc(F)c2)c1=O,72
COc1ccc(C)cc1NC(=O)Cn1c(=O)cc(C(=O)N2CCCCC2)c2ccccc21,-1
O=C(CSc1nc2[nH]c(=O)cc(O)c2s1)Nc1ccc(Cl)c(C(F)(F)F)c1,6
COc1cc(C(=O)Nc2ccc(-c3nc(-c4ccc(C)cc4)co3)cc2)cc(OC)c1OC,16
Cn1ncc2c(N3CCCN(C(=O)c4ccco4)CC3)nc(C(C)(C)C)nc21,-16
O=C(O)c1cccc(-c2ccc3c(c2)OCO3)c1,-75*
C[C@H](CO)N1C[C@H](C)[C@H](CN(C)Cc2ccc(Cl)c(Cl)c2)Oc2c(NS(=O)(=O)c3ccc(F)cc3)cccc2C1=O,-85*
Cc1cc(C(=O)N2CCOc3c(O)cc(-c4ccccc4C)cc3C2)no1,-63
CN(C)c1cc(C(=O)Nc2ccccc2OCC2CCCCO2)ccn1 (configuration not stated),-8
Cc1ccc(S(=O)(=O)Nc2ccc3c(c2)C(=O)N([C@@H](C)CO)C[C@H](C)[C@H](CN(C)Cc2ccc(C(F)(F)F)cc2)O3)cc1,-57
CN(C)CCC=C1c2ccccc2C=Cc2ccccc21,-26
CCN(C(=O)c1ccc2c(C)cc(C)c(O)c2n1)C(C)CO (configuration not stated),0
CN=C1SC(CC(=O)O)C(=O)N1C (configuration not stated),42
O=C(Nc1nnc(SCC(=O)N2CCCCC2)s1)c1ccccc1Cl,0
CCn1cc(S(=O)(=O)N2CCCCCC2c2cc(C)no2)c(C)n1 (configuration not stated),-8
SMILES,Tg IFNy HTS
Cc1ccc(NC(=O)C(=O)NCCc2sc(-c3ccccc3)nc2C)cc1,-3
CO[C@H]1CC(O[C@@H]2/C(C)=C/C[C@@H]3C[C@@H](C[C@]4(CC[C@H](C)[C@@H](C5CCCCC5)O4)O3)OC(=O)[C@@H]3C=C(C)/C(=N/O)[C@H]4OC/C(=C\C=C\[C@@H]2C)[C@]43O)O[C@@H](C)C1O (some centres not stated),-80*
C[C@@H]1CCCCO[C@@H](CN(C)S(=O)(=O)c2ccccc2)[C@H](C)CN([C@@H](C)CO)C(=O)c2cc(NC(=O)Nc3ccc4c(c3)OCO4)ccc2O1,121
CCOc1ccc(S(=O)(=O)N2CCC3(CC2)Nc2cc(F)ccc2-n2cccc23)cc1,23
O=C(Cn1ncc2c(N3CCCCCC3)ncnc21)Nc1ccc(F)cc1,-3
CC(C)c1nccn1CCCNC(=O)c1ccc(-c2cn[nH]c2)nc1,-2
O=C(c1ccccc1)c1c(Cl)cc(C(F)(F)F)cc1Cl,-3
O=C1c2ccc(F)cc2C(=O)N1c1ccc(F)c(Cl)c1,4
Cn1cc(Cc2cc(=O)n3[nH]c(C(C)(C)C)cc3n2)c(-c2ccc(F)cc2)n1,14
COc1ccccc1NC(=O)c1c(O)c2cccnc2n(-c2ccc(F)cc2)c1=O,99
Cc1ccc(NC(=O)CC(=O)NC(C)CCc2ccco2)cc1 (configuration not stated),-25
CCC(=O)N1CCOC2(COCCN(CC(=O)NC)C2)C1 (configuration not stated),24
CC(=O)O[C@H]1CC[C@H]2[C@@H]3CCc4cc(O)ccc4[C@H]3CC[C@]12C,-6
CCc1oc2c(Cl)cc(-n3cnnc3)cc2c1C,-85*
Cc1sc2ncnc(SCC(=O)Nc3nc4c(s3)CC(C)(C)CC4=O)c2c1C,0
Cn1nc(-c2cccnc2)c2c1NC(=O)CC2c1cnc(N2CCCC2)nc1 (configuration not stated),-3
CCC(C)Nc1ncnc2cc(OC)c(OC)cc12 (configuration not stated),-1
Cc1ccc(Nc2nc(C(=O)Nc3c(C)cc(C)cc3C)nc3ccccc23)cc1,-60
O=C(O)c1cc2ccccc2s1,-71*
COc1ccc(-c2cc(C3CCN(C(C)=O)CC3)ccn2)cc1,74
COC(=O)c1sccc1S(=O)(=O)Nc1ccc(C)cc1,11
Cn1c(-c2ccccc2)cnc1NC(=O)c1nonc1N,-104*
Cn1ccnc1[C@@H]1C[C@H](NC(=O)c2ccccc2)C[C@H](Cc2ccccc2)O1,-28
O=C1Nc2ccccc2C12Nc1ccccc1CO2 (configuration not stated),12
Cc1ccc(C)c(NC(=O)c2nnn(Cc3nc(-c4ccc(Cl)cc4)oc3C)c2C)c1,27
SMILES,Tg IFNy HTS
COc1ccc(CN2C(=O)CC(C(N)=O)SC2=Nc2ccc(OC)cc2)cc1 (configuration not stated),-40
CSc1ccc(C2c3[nH]c4ccccc4c3CCN2C(=O)c2ccccc2Br)cc1 (configuration not stated),35
COc1ccccc1CNC(=O)c1ccc(-c2nc(CN3CCN(c4ccccc4)CC3)c(C)o2)cc1,-109*
CN(C)S(=O)(=O)c1ccc2c(c1)cc(C(=O)NCCCN1CCCC1=O)n2Cc1ccccc1,19
C(=C\c1cccc(N2CCNCC2)n1)/c1ccccc1,-78*
Cc1ccc(-c2noc(-c3c(O)c4cc(F)ccc4n(C)c3=O)n2)cc1,19
CCC(CN1CCOCC1)NC(=O)Cc1coc2cc(C)cc(C)c12 (configuration not stated),-82*
CC(C)(C)SCCNC(=S)NCCO,-42
O=S(=O)(Cc1noc(-c2cc(Cl)cc(Cl)c2)n1)c1ccc(Cl)cc1,-87*
COC(=O)C1=C(C)NC(C)=C(C(=O)OCCN2CCN(C(c3ccccc3)c3ccccc3)CC2)C1c1cccc([N+](=O)[O-])c1 (configuration not stated),-84*!
Cc1cccc(NC(=O)c2nnn(Cc3nc(-c4ccc(OC(C)C)cc4)oc3C)c2C)c1C,-89*
O=C1c2cccc(O)c2C(=O)c2c(O)cc(CO)cc21,-62
Cc1nc(-c2ccccc2)nc2c1CCN(c1ncc(F)cn1)CC2,-13
CCCC(=O)N1CCc2c([nH]c3ccccc23)C1c1ccc(C)cc1 (configuration not stated),-49
Cc1ccccc1S(=O)(=O)N1C[C@H]2C[C@H](C(=O)NCC3CC3)[C@@H](C1)O2,-8
COc1ccc(-c2nc3c4c(-c5ccccc5)c(-c5ccccc5)oc4ncn3n2)cc1OC,6
CC(C)NC(=O)CSc1nnns1,6
Cc1ccc(-c2cncnc2)c(-n2nc(C)cc2C)c1,4
O=C(NCc1ccc(F)cc1)N1CCC2(CC1)Nc1ccccc1-n1cccc12,409
CCc1nc(Cn2cnc(-c3ccccc3)c2-c2cc(C)cc(F)c2)no1,-18
C[C@@H]1C[C@H]2CCN(C(=O)c3cnccn3)C[C@@H]2O1,-7
COc1ccc(Cl)cc1NC(=O)N1CCC2(CC1)NC(=O)c1cc(C)ccc1N2C,-4

# Screens as filed in PubChem BioAssay.
